Screen size: about 65,000 compounds; about 2,100 (3.2%) showed an effect of 50% or more. The median lay at about -52%. What follows is part of a selection rich in strong results, with near analogues and random picks from the rest.

This assay relates to Plasmodium falciparum. Nature of the assay: Screen against P. falciparum Asexual Blood Stage (ABS), at 5uM. Type of assay: functional, Dd2. The settings on record: tested at 5 uM.
For the molecule `Cc1cc(NC(=O)NC(C)CN2CCN(c3ccccc3)CC2)on1` (centres undefined), the INHIBITION amounted to 59.6%.
Then `O=C([C@@H]1CCO[C@@H]2CCN(Cc3cccs3)C[C@H]21)N1CCCCO1`, with -36.6%; and `CCOc1ccc(C2CCCN2C(=O)NCCn2ccnc2)cc1` (centres undefined), with 36.1%; and `NC1CCC(Nc2nccc(CCC(F)(F)F)n2)CC1` (centres undefined), with 50.3%.
As for `CN1CCCN(c2nccc(-c3c[nH]nc3-c3ccncc3)n2)CC1`, the figure is 66.9%; as for `Cc1ccnc(NCc2cn3nc(C)sc3n2)n1`, -114%.
Consider `CCn1c(=NC(=O)CSCC(=O)Nc2nccs2)sc2ccccc21`, for which the INHIBITION is given as 32.3%.
Then `Cc1ccc(CNCC2Cn3nnc(-c4cnn(C)c4)c3CO2)o1` (centres undefined), with -32.4%; and `CCOc1ccccc1CNC1CCCN(Cc2noc(C)n2)C1` (centres undefined), with 48.7%.
Regarding `Cc1ccsc1[C@@H]1CCN(C(=O)Cc2ccc(O)cc2)C[C@H]1O`, the INHIBITION was 11.1%.
`CC(C)Nc1nc(N2CCCC2)nc2c1CN(C(C)C)CC2`: the INHIBITION is given as 66.8%.
Regarding `Cn1cc(N2CC3(CCN(Cc4ccoc4)CC3)OCC2=O)cn1`, the INHIBITION is given as -50.3%.
With `CN1CCN(C[C@H]2CC[C@@H](Cc3ccc(CN4CCCC4)cc3)O2)CC1`, the INHIBITION came to 36.4%.
Turning to `Cc1ncsc1CN1CC[C@H](O)[C@@H](n2cnc3c(N)ncnc32)CC1`, the INHIBITION is given as -98.6%.
Turning to `C=Cn1ncc(CN2C[C@@H]3CCCN3C[C@@H]2Cc2ccccc2)c1C`, the INHIBITION is 25.8%.
Take `CC(=O)N1CCCC1c1cccc(NCc2ccccc2F)n1` (centres undefined): the INHIBITION is -133%.
In the case of `COCCN1CCN(CCCS(C)(=O)=O)CC1C` (centres undefined), the INHIBITION was -42.5%.
As to `COc1ccc(CN2CCCN(C(=O)C(C)n3ccnc3)CC2)cc1` (centres undefined), the INHIBITION is given as 63.1%.
Then `O=C(C(CNCc1cccnc1)c1ccccc1)N1CCOCC1` (centres undefined), with -52.2%.
Take `Cc1noc(C)c1CN1C(=O)[C@@H]2CC[C@H]1CN(Cc1cccnc1N)C2`: the INHIBITION is reported as -49.1%.
In the case of `CCC(CC)C(=O)N1CCC2(CC1)c1ccccc1[C@@H](OC)[C@@H]2O`, the INHIBITION is listed as -1.77%.
Regarding `COCCN(C)Cc1nc(-c2cccc(F)c2F)oc1C`, the INHIBITION is reported as -36.7%.
With `Cc1nc(COC[C@H]2CCC[C@]23CN(CC2CC2)CCO3)cs1`, the INHIBITION is recorded as 32.7%.
Regarding `Cc1n[nH]cc1CNC1CCN(c2ccc(F)cc2)CC1`, the INHIBITION is on record as -38.1%.
Then `COc1cccc(Cn2c(C3CCNCC3)cc3cccnc32)c1`, with 66.1%; and `Cn1cnc(S(=O)(=O)NCCCN2CCCC2)c1Cl`, with -29.7%; and `Cc1ccc(CN2CCC3(CCCN(C(=O)N(C)C)C3)C2)cc1` (centres undefined), with -59.2%.
With `CC(=O)N(C)Cc1ccccc1NC(=O)N(C)CCc1cccs1`, the INHIBITION is listed as -28.3%.
Then `CC(C)NC(=O)Nc1ccc(CNCc2ccc(OC(F)F)cc2)cc1`, with -97.1%.
